Source: PubChem BioAssay (Broad Institute)
Sampled rows, rich in hits. Any-hit rate of the full collection: about 2.1%.
ROS inducer = inducers of reactive oxygen species in cancer cells | U2OS ROS induction, H2DCF-DA fluorescence | ROS induction (% of piperlongumine), % at 10 µM | hit rate 2% among 46,000; in the data active means ROS induction above about 79%, passing the limit was not always enough;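 further: 0% = DMSO vehicle median and 100% = reference compound median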
YB-1 expression = YB-1 expression inhibition | delta delta Cp (YB-1 minus CDIP) (concentration not given with the values) | U2OS, qRT-PCR YB-1 vs CDIP delta delta Cp, 16 h; hits give high values; zero = DMSO, each unit about twofold | hit rate 0.37% among 30,000;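 active means delta delta Cp rounded down to an integer at or above 3, about 3 SD of DMSO wells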;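 further: higher means less YB-1 transcript or more CDIP transcript relative to DMSO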
* = called active by the depositor; ? = inconclusive; nt = no result shown.

SMILES | ROS inducer | YB-1 expression
CCc1cc(C(c2ccc(Cl)cc2)N2CCN(CCO)CC2)c(NC(=O)c2ccccc2)s1 (stereo not given) | 89.0* | -0.176
CC1(C)CC(=O)C2=C(C1)N(Cc1ccc(F)cc1)C(=O)C2(NC(=O)c1cccnc1)C(F)(F)F (stereo not given) | -10.7 | nt
O=C(OC[C@H]1O[C@@H](Oc2ccc(O)cc2)[C@H](O)[C@@H](O)[C@@H]1O)c1ccc(O)cc1 | -3.1 | 0.416
Cc1ccc(-c2cc(C(F)F)n3ncc(C(=O)NCCN4CCOCC4)c3n2)cc1 | 27.3 | nt
COc1ccccc1NC(=O)CSc1nncn2c1cc1oc(C)cc12 | 106.6* | nt
COc1ccc(NC(=O)Nc2cccc3c2O[C@H](CN(C)Cc2ccccc2)[C@@H](C)CN([C@@H](C)CO)C3=O)cc1 | 1.0 | 3.56*
Cc1ccc2nc(Nc3nc(CSc4nnc(C)s4)cc(=O)[nH]3)nc(C)c2c1 | 49.2 | nt
C[C@@H]1CCCCO[C@H](CN(C)C(=O)CCCN(C)C)[C@@H](C)CN([C@H](C)CO)C(=O)c2cc(NC(=O)Nc3ccccc3)ccc2O1 | 22.2 | -0.418
N=c1oc2ccc3ccccc3c2cc1C(=O)Nc1ccccc1 | 46.6 | -0.575
c1ccc(-c2nnc(SCC3COc4ccccc4O3)nc2-c2ccccc2)cc1 (stereo not given) | -4.5 | nt
Cc1ccc2[nH]c(=O)c(C=NC(CO)(CO)CO)c(O)c2c1 | -3.5 | nt
O=C(Cn1c2ccccc2c2cn[nH]c(=O)c21)N1CCCCC1 | -1.6 | nt
CCOC(=O)C1=CN(c2ccc(C)c(C)c2)C=C(C(=O)OCC)C1c1ccccc1F | 95.9* | nt
COc1ccc(S(=O)(=O)N(C)C[C@@H]2Oc3ccc(N(C)C)cc3CC(=O)N([C@H](C)CO)C[C@H]2C)cc1 | 95.5* | -0.406
O=C(CCCCCCC(=O)Nc1ccccc1O)N/N=C/c1c(F)c(F)c(F)c(F)c1F | ? | -0.271
CC(=O)NC(=O)C1C=C2C=CC=CC2OC1=Nc1ccc(Cl)cc1 (stereo not given) | 15.8 | nt
Cc1cccc(NC(=O)CNC(=O)OCc2ccccc2)c1 | -11.3 | nt
C[C@@H]1CN([C@H](C)CO)C(=O)Cc2cc(NC(=O)Nc3ccc4c(c3)OCO4)ccc2O[C@H]1CN(C)C | -0.7 | 10.9*
Cc1noc(C)c1S(=O)(=O)Nc1cccc2c1O[C@H](CN(C)Cc1ccc(-c3ccccc3)cc1)[C@H](C)CN([C@@H](C)CO)C2=O | 121.7* | 0.144
C[C@@H]1CCCCO[C@H](CN(C)C)[C@@H](C)CN([C@H](C)CO)C(=O)c2cc(NS(=O)(=O)c3ccc(F)cc3)ccc2O1 | 92.7* | 0.469
CCc1ccc2c(c1)=C(c1[nH]c(=S)[nH]c1O)C(=O)N=2 | 124.3* | 0.242
C[C@H](CO)N1C[C@H](C)[C@H](CN(C)Cc2ccccc2)Oc2ccc(NS(=O)(=O)c3ccc(Cl)cc3)cc2C1=O | -10.4 | 6.13*
COC(=O)C[C@H]1C(C)(C)[C@H](OC(C)=O)[C@]2(O)CC3=C4CC(=O)O[C@@H](c5ccoc5)[C@]4(C)CCC3[C@@]1(C)C2=O (stereo not given in full) | 3.1 | 7.97*
Cc1ccc(S(=O)(=O)Nc2ccc3c(c2)C(=O)N([C@@H](C)CO)C[C@@H](C)[C@@H](CN(C)Cc2ccc(Oc4ccccc4)cc2)O3)cc1 | 9.8 | 0.053
Cc1ccc(COc2ccc(/C=C3/C(=N)N4C=CSC4=NC3=O)cc2Br)cc1 | -4.2 | nt
SMILES | ROS inducer | YB-1 expression
Nn1c(Cc2ccccc2)nc2sc3c(c2c1=O)CCCC3 | 0.2 | nt
C[C@H](CO)N1C[C@H](C)[C@H](CN(C)Cc2ccc(-c3ccccc3)cc2)Oc2ccc(NC(=O)Cc3cn(C)c4ccccc34)cc2CC1=O | 1.8 | -0.076
CC12CCC(CC(=O)c3ccccc3)(CC1)CC2 | -0.5 | 0.736
CNC[C@@H]1Oc2ccc(NC(=O)CCN3CCOCC3)cc2CC(=O)N([C@H](C)CO)C[C@H]1C | -19.6 | 9.51*
C[C@H](CO)N1C[C@H](C)[C@@H](CN(C)Cc2ccccc2)Oc2c(cccc2N(C)C)C1=O | -7.2 | -0.0631
O=C(Cc1cccc2ccccc12)Nc1ccc(I)cc1 | -11.4 | nt
COC(=O)c1sc(S(=O)(=O)N2CCN(c3ccccc3OC)CC2)c(C(=O)OC)c1C | -4.9 | nt
O=C(c1cc(-c2ccc(F)cc2)n[nH]1)N1CCN(c2cccc(Cl)c2)CC1 | 0.8 | nt
COc1ccc(NC(=O)c2ccccc2NC(=O)COc2ccc([N+](=O)[O-])cc2)cc1 | -15.2 | nt
C[C@@H]1CCCCO[C@@H](CN(C)CC2CCCCC2)[C@@H](C)CN([C@H](C)CO)C(=O)c2cc(NC(=O)c3ccccc3)ccc2O1 | 8.0 | -0.418
COc1ccc(-c2nnc(-c3ccc(S(=O)(=O)c4ccccc4)cc3)o2)cc1OC | 126.1* | nt
C=CCN1C(=O)/C(=C/c2cn(C(C)CC)c3ccccc23)C(=O)NC1=S (stereo not given) | 64.6 | -0.292
COc1ccc(NC(=O)N(C)C[C@@H]2Oc3ncc(-c4cccc(C(F)(F)F)c4)cc3C(=O)N([C@H](C)CO)C[C@@H]2C)cc1 | 32.4 | -0.0146
C[C@H]1CN([C@@H](C)CO)C(=O)c2cccc(NC(=O)c3ccc(-c4nccs4)cc3)c2O[C@H]1CN(C)Cc1ccc(C(F)(F)F)cc1 | 109.2* | -0.253
CSCCC(C(=O)O)N1C(=O)/C(=C/c2cccnc2)SC1=S (stereo not given) | -19.3 | nt
COc1ccccc1C1N(c2ccc(Cl)cc2)C(=O)N2CCCN12 (stereo not given) | -5.8 | nt
CCN1/C(=C\C(=S)Nc2ccccc2)Sc2ccccc21 | 65.9 | -0.0835
O=C(Nc1cccc(-c2nc3ccccc3[nH]2)c1)c1ccccc1 | 4.7 | nt
CCCc1cc(N2CCN(c3ccccc3)CC2)n2c(nc3ccccc32)c1C#N | 48.1 | nt
COc1ccc(-n2cnc3cc(NCc4ccccc4O)ccc32)cc1 | 29.5 | nt
C[C@@H]1CN([C@@H](C)CO)C(=O)c2cccc(NC(=O)C3CC3)c2O[C@@H]1CN(C)Cc1ccc(Oc2ccccc2)cc1 | 10.7 | 0.527
COc1ccc2[nH]c3c(=O)n(CC(=O)N(C)Cc4ccccc4)c(=S)[nH]c3c2c1 | 0.9 | nt
Cn1c(CNC(=O)c2cccs2)nnc1SCc1ccccc1 | 15.0 | nt
Cc1ccc2c(Sc3ccc(Cl)cc3)c(C(=O)NC(C)c3ccc4c(c3)OCCO4)[nH]c2c1 (stereo not given) | -8.9 | nt
C[C@@H]1CN([C@@H](C)CO)C(=O)c2cccc(NS(=O)(=O)c3ccc(F)cc3)c2O[C@H]1CN(C)Cc1ccc(Oc2ccccc2)cc1 | 31.3 | 0.607
C[C@H]1CN([C@@H](C)CO)C(=O)Cc2cc(NS(=O)(=O)c3ccc(F)cc3)ccc2O[C@H]1CN(C)S(=O)(=O)c1ccccc1 | 106.2* | -0.51
C[C@@H]1CCCCO[C@H](CN(C)C(=O)CCCN(C)C)[C@@H](C)CN([C@H](C)CO)C(=O)c2cc(NC(=O)C3CCCCC3)ccc2O1 | 104.7* | 0.241
Cn1c(=O)c2c(-c3ccc(C(C)(C)C)cc3)n(-c3cc(N)c(Cl)cc3Cl)cc2n(C)c1=O | 13.1 | nt
